High-throughput results: PubChem BioAssay, National Center for Advancing Translational Sciences (NCATS)
Pf growth 96h = P. falciparum growth inhibition at 96 hour, primary screen for plastid delayed-death inhibitors; P. falciparum luciferase reporter growth, 96 h; Potency, µM (doses to about 28.7 µM), inactives show at the top dose activity change, negative = inhibition, usual class: inhibitors; hit rate 6.9% among 320,000; AID 504834; further: potency means the concentration at half of the fitted maximal effect; on the % scale 0 is the no-effect control and ±100 the full control effect
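Two parasite generations (96 h, 37 C, 5% CO2) of compound exposure in infected erythrocytes (0.05% parasitemia, 2% hematocrit). Luciferase-reporter P. falciparum; decreased luminescence indicates inhibited growth, aimed at apicoplast-acting delayed death.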
Cycloheximide cs = counter-screen for Shiga toxin inhibitors: cycloheximide protein synthesis inhibition; cell reporter, cycloheximide protein synthesis inhibition counterscreen; max response, %; hit rate 12% among 300,000; in the data active means max response mostly above about 13%, no sharp cut-off; inactive means mostly below about 14%; further: read at 38.3 µM for the half of the compounds with a filed dose; 0% is about no effect
HCMV inh = human cytomegalovirus inhibition | HFF cells, HCMV-luciferase reporter, 72 h; stronger effect = lower value | activity change, negative = inhibition, % at 57.5 µM | AID 1259415 | hit rate 4.5% among 410,000; in the data active means activity change below about -60%; inconclusive means no clear call, values can overlap the other calls; inactive means above about -39%; further: on the % scale 0 is the no-effect control and ±100 the full control effect
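Compounds were evaluated in HFFs infected with an HCMV luciferase reporter virus (MOI 1 PFU/cell). Luciferase in lysates collected 72 h post infection served as the replication measure.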
Shiga toxin inh = inhibitors of Shiga toxin in Vero cells; Vero cells, Shiga toxin protein synthesis inhibition reporter; inhibition, % at 38.7 µM; hit rate 9.2% among 290,000; AID 2315; in the data active means inhibition mostly above about 28%, no sharp cut-off; inactive means mostly below about 43%; further: 0% is about no effect
Pf growth 48h = inhibits P. falciparum growth in the first generation, 48 h; P. falciparum luciferase growth in erythrocytes, 48 h; Potency, µM (series often up to 28.7 µM), without a hit: at the top dose activity change, negative = inhibition, actives largely listed as inhibitors; hit rate 5.9% among 310,000; AID 504832; further: potency means the concentration at half of the fitted maximal effect; on the % scale 0 is the no-effect control and ±100 the full control effect
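Parasite viability was followed by luminescence of a genomically integrated firefly luciferase. Cultures held 0.1% parasitemia at 2% hematocrit (final), incubated under 5% CO2 at 37 C.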
* marks the source's active call; other numbers are inactive results; u = inconclusive; x = no result given; [ ] = remark or other dose. This is a sample that favours compounds with a hit; in the whole collection about 20% have one here. Unless noted, the call rests on the fitted dose curve; in most records, active means well fitted inhibition curve with a large enough effect; inconclusive means small, poorly fitted or top-dose-only effect, or another doubt; inactive means no such curve, though single readings can be large or run the other way.

SMILES | Pf growth 96h | Cycloheximide cs | HCMV inh | Shiga toxin inh | Pf growth 48h
CCOc1cccc(CN(C)CC2CCCN(CCc3ccc(Cl)cc3)C2)c1O (configuration not stated) | 1.5µM* | 2 | -12 | -8 | 3.7µM*
O=C(Nc1ccc(NC(=O)c2cccs2)cc1)c1ccc2c(c1)OCO2 | 42% | -2 | u | 15 | 25%
c1ccc(Nc2nc3ccccc3[nH]2)nc1 | u | 70* | -68* | 86* | u
COc1ccc(OCc2cc(C(=O)N3CCN(CC(=O)N(C)C)CC3)no2)c(Cl)c1 | u | 23* | 33 | 3 | 1%
NC1=NC(=O)/C(=C/c2ccccc2OS(=O)(=O)c2ccccc2)S1 | -3% | -1 | -19 | -4 | 10µM*
c1csc(CNc2ncnc3nc[nH]c23)c1 | u | 16* | -8 | 15 | 9%
COc1ccc(NC(=O)Nc2ccc(Cc3ccncc3)cc2)cc1OC | 5.2µM* | 16 | -14 | 7 | u
COc1ccc(C2CC(C(F)(F)F)n3nc(C(=O)Nc4c(C)n(C)n(-c5ccccc5)c4=O)c(Cl)c3N2)cc1 (configuration not stated) | -22% | -4 | x | -8 | -25%
COCCN1C(=O)CCC1(C)c1nnnn1-c1c(C)cccc1C (configuration not stated) | x | x | 1 | x | x
Cc1occc1C(=O)N/N=C/c1cccs1 | 146% | 33* | 101 | 84* | 79%
Cc1ccc2oc(C(=O)NCC(c3ccco3)N(C)C)c(C)c2c1 (configuration not stated) | 45% | 41* | 57 | 75* | 23%
CC(=O)c1ccc(N2CCN(C(=O)/C=C/c3ccc(S(=O)(=O)N4CCOCC4)cc3)CC2)cc1 | u | -5 | -38 | -17 | u
COc1ccc(OC)c2sc(N3CCc4ccccc4C3)nc12 | -1% | 18 | -76* | 51 | u
NC1=NC[C@@H](Cc2ccc(O)cc2)N1CCC12CC3CC(CC(C3)C1)C2 | x | x | 0 | x | x
COc1ccc(-c2cc3ncc(C(C)=O)c(C)n3n2)cc1 | u | 28* | 1 | 68* | 78%
CC(=O)Nc1ccc(S(=O)(=O)N2CCN=C2SCc2ccc([N+](=O)[O-])cc2)cc1 | u | 2 | u | -12 | u
Cc1ccn2cc(-c3ccc(C)c(NS(=O)(=O)c4ccc(Cl)cc4)c3)nc2c1 | x | x | 39 | x | x
CN(C)S(=O)(=O)c1ccc(NC(=S)NC(=O)C2CCC2)cc1 | 37% | 9 | 17 | 13 | 9%
COc1ccc(N(CC(=O)N2CCN(c3cccc(C)c3)C(C)C2)S(=O)(=O)c2c(C)n[nH]c2C)cc1 (configuration not stated) | u | 10 | -77* | -8 | u
COc1ccc(OCC(=O)O/N=C(\N)Cc2cccs2)cc1 | -14% | 22* | -18 | 64* | 28%
O=C(NNC(=O)c1ccc2ccccc2c1)c1cccc(F)c1 | x | x | -15 | x | x
O=S(=O)(Nc1ccc2c(c1)OCCO2)c1cccc(F)c1 | 88% | 25* | -14 | 25 | 33%
CCOc1ccc(C(=O)NC(Cc2ccccc2)C(=O)OC)cc1 (configuration not stated) | 128% | 41* | 12 | 73* | 163%
O=C(Nc1nc(-c2ccccc2Cl)cs1)c1cccnc1 | x | 2 | -12 | 56 | u
COCCn1c(C)cc(O)c(C(c2ccc(F)cc2)N2CCC(C)CC2)c1=O (configuration not stated) | x | x | -6 | x | x
SMILES | Pf growth 96h | Cycloheximide cs | HCMV inh | Shiga toxin inh | Pf growth 48h
Cc1ccc(-n2ncc3c(NCCc4ccccc4)ncnc32)cc1Cl | x | x | 40 | x | x
COc1cccc(NC2=Nc3cccc4cccc2c34)c1 | u | 21* | -9 | 24 | 15%
COC(=O)c1ccccc1NC(=O)CSc1nc(C)cc(C)n1 | 43% | -4 | -35 | -10 | 19%
CC(C)(C)n1nnnc1C(c1cccs1)N(Cc1ccc(Cl)cc1)CC1CCCO1 (configuration not stated) | u | 11 | -70* | 17 | 13µM*
O=C(/C=C\c1ccco1)Nc1nc(-c2ccccc2)cs1 | -15% | 71* | -10 | 78* | 58%
COc1ccccc1CNC(=O)COCc1cc(-c2ccc3c(c2)OCO3)on1 | x | x | 0 | x | x
O=C(/C=C/c1ccc(Br)o1)NC(c1ccccc1)c1ccccc1 | u | -1 | -25 | -8 | 12µM*
Cc1ccc(NC(=S)N(N)CCO)cc1 | -25% | 22 | -5 | 43* | 105%
COc1cccc(/C=N/NC(=O)N/N=C/c2cccc(OC)c2O)c1O | u | 25* | -13 | x | u
CC(=O)OC1CC(OC2C(O)CC(OC3C(O)CC(OC4CCC5(C)C(CCC6C5CCC5(C)C(C7=CC(=O)OC7)C(O)CC65O)C4)OC3C)OC2C)OC(C)C1OC1OC(CO)C(O)C(O)C1O (configuration not stated) | x | x | -101* | x | x
CCCc1nc(C)c2c(=O)[nH]c(-c3cc(S(=O)(=O)N4CCN(CC)CC4)ccc3OCC)nn12 | 7.6µM* | x | 6 | x | u
O=C(c1ccc(C(F)(F)F)cc1)C1CCCN(C(=O)Cn2cncn2)C1 (configuration not stated) | 34% | -2 | -6 | -8 | 7%
CCOC(=O)N1CCN(CC(O)COc2c(C)cc(C)cc2C)CC1 (configuration not stated) | 133% | -6 | 39 | 2 | 15%
O=C(O)CCC(=O)Nc1ccc(N=Nc2ccccc2)cc1 | 96% | 7 | x | 17 | 46%
Cc1ccc2nc(NCc3ccccc3)c3nncn3c2c1 | x | x | -8 | x | x
OC1c2cc(Br)ccc2N=C2CCCCCN21 (configuration not stated) | x | x | 41 | x | x
CN(C(=O)CSc1nnc(C2CC2)n1-c1ccccc1)C1CCS(=O)(=O)C1 (configuration not stated) | u | x | 88 | x | 17%
CCCCCCN1C[C@H](n2cc(-c3ccc(F)cc3)nn2)[C@@H](O)C[C@@H]1c1ccc(C)cc1 | x | x | -81* | x | x
Cc1ccc(C)c(Nc2c([N+](=O)[O-])cc(C(=O)N3CC(=O)Nc4ccccc43)cc2[N+](=O)[O-])c1 | 13µM* | -3 | u | -22 | u
Cc1ccc(NC(=O)c2cc3c(=O)n(Cc4cccnc4)ccc3nc2C)cc1F | x | x | -2 | x | x
Cc1cc(N2CCN(C)CC2)nc2ccc(NC(=O)c3ccccc3F)cc12 | 9.3µM* | 37* | 19 | 72* | 33%
COc1ccc(CCC(=O)N2CCN(c3ccc([N+](=O)[O-])cc3)CC2)cc1OC | u | 1 | -68* | -3 | 0%
CCN(CC)S(=O)(=O)c1cccc(-c2nnc(SCCOc3ccccc3C)o2)c1 | u | -2 | u | -5 | u
CCC(=O)Nc1nc2ccc(S(C)(=O)=O)cc2s1 | u | 14 | 36 | 25 | 15%
O=C(O)/C(=C\c1ccccc1OC(F)F)Sc1nnc(-c2ccc(F)cc2)o1 | 58% | 0 | -12 | -10 | 13%
O=C1CC(/C=C/c2ccco2)=Nc2ccccc2N1 | 28% | -2 | x | -10 | x
COc1cccc(C2=NOC(C(=O)NCc3ccccc3)C2)c1 (configuration not stated) | 4.1µM* | 13 | -37 | 23 | -2%
Nc1cc(S(=O)(=O)Nc2ccc(Cl)cc2)ccc1N1CCOCC1 | 1% | -3 | -72* | -17 | 13%
c1cc(-c2noc(CC3CCCCC3)n2)ccn1 | 365% | 15 | 14 | 122* | u
